Records with an inconclusive call do not appear. Active and inactive are the calls of the source. Unless noted, calls come from the whole dose curve; as a rule, active = well fitted curve in the direction sought with a large enough effect in the repeat runs; inconclusive = weak or mixed curves; inactive = no such curve, though single readings can be large; an effect the other way counts as inactive or inconclusive.
Columns and labels:
[1] = qHTS assay for small molecule agonists of the p53 signaling pathway (AID 651631; calls by dose curve; note: nearly all actives have a fitted effect of over 15% in size)
Summary of the method: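 Agonist mode screen using a stably integrated beta-lactamase gene under p53 response elements in HCT-116 cells. Compound exposure lasts 16 h at 37 °C; fluorescence intensity is measured following 2 h FRET substrate loading.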

[2] = qHTS assay for small molecules that induce genotoxicity in human embryonic kidney cells expressing luciferase-tagged ATAD5 (AID 651632); note: nearly all actives have a fitted effect of over 15% in size
Summary of the method: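 Quantitative HTS in HEK293T expressing luciferase-tagged ATAD5, whose levels rise upon DNA damage. Exposure ran 16 hr at 37C and 5% CO2, with luminescence read 30 min after Amplite addition at room temperature.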

[3] = qHTS assay for small molecule agonists of the p53 signaling pathway - cell viability (AID 651633; calls by dose curve;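 note: p53RE-bla HCT reporter cells with a stable beta-lactamase p53 reporter; series mostly up to about 83 µM; nearly all actives have a fitted effect of over 30% in size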)
Summary of the method: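 Viability counter-read: CellTiter-Glo luminescence (30 min, room temperature) in the same p53RE-bla plates. These plates had been exposed to compounds for 16 h at 37 C.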

[4] = qHTS assay for small molecules that induce genotoxicity in human embryonic kidney cells expressing luciferase-tagged ATAD5 - cell viability (AID 651634; calls by dose curve; note: nearly all actives have a fitted effect of over 25% in size)
Summary of the method: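 After 15.5 hr incubation with compound at 37C, 5% CO2, HEK293T ATAD5-luciferase cells received CellTiter-Fluor reagent; fluorescence intensity was quantified following 30 min at 37C.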

[5] = qHTS assay for small molecule disruptors of the mitochondrial membrane potential - cell viability (AID 720634; calls by dose curve;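 note: human HepG2 liver cancer cells; series mostly up to about 83 µM; nearly all actives have a fitted effect of over 20% in size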)
Summary of the method: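 ATP-based luminescent viability readout (CellTiter-Glo, 30 min, room temperature) in HepG2 cells multiplexed with the m-MPI membrane potential dye; compound exposure lasted 1 hr at 37 C.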

[6] = qHTS assay to test for compound auto fluorescence at 535 nm (green) in HepG2 cells (AID 720675)
[7] = qHTS assay to test for compound auto fluorescence at 460 nm (blue) in HEK293 cells (AID 720678)
Summary of the method: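 Intrinsic compound fluorescence is recorded in live HEK293 cultures after overnight incubation at 37C, 5% CO2, using excitation 405 nm and emission 460 nm. Values are referenced to triamterene.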

[8] = qHTS assay to test for compound auto fluorescence at 590 nm (red) in HEK293 cells (AID 720679)
Summary of the method: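 Red autofluorescence, HEK293 cells: 2,000 cells/well; attach 4-5 hr 37C; add 23 nL cpd or DMSO; incubate o/n 37C 5% CO2; read Ex540/Em590; Rose Bengal sodium reference.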

[9] = qHTS assay to test for compound auto fluorescence at 535 nm (green) in HEK293 cells (AID 720680)
[10] = qHTS assay to test for compound auto fluorescence at 460 nm (blue) in HEK293 cell free culture (AID 720681)
Summary of the method: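 Blue fluorescence (Ex 405/Em 460 nm, triamterene-equivalent) was read immediately after pin transfer of compound or DMSO into medium (DMEM, 10% FBS) without cells.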

[11] = qHTS assay to test for compound auto fluorescence at 535 nm (green) in HEK293 cell free culture (AID 720682)
Summary of the method: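 No cells present: wells hold DMEM supplemented with 10% FBS, into which compound or vehicle is pinned. Green emission is then recorded (485 nm excitation, 535 nm emission) and scaled to fluorescein.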

[12] = qHTS assay to test for compound auto fluorescence at 590 nm (red) in HEK293 cell free culture (AID 720683)
Summary of the method: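 Red-channel autofluorescence of compounds in culture medium (DMEM, 10% FBS), no cells, measured at 540/590 nm. Rose Bengal sodium is the reference fluorophore for equivalence.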

[13] = qHTS assay to test for compound auto fluorescence at 590 nm (red) in HepG2 cell free culture (AID 720684)
Summary of the method: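 Cell-free; medium MEM + 10% FBS; compound or DMSO added by pintool; read Ex 540/Em 590 nm; Rose Bengal sodium as red reference fluorophore.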

[14] = qHTS assay to test for compound auto fluorescence at 460 nm (blue) in HepG2 cell free culture (AID 720685)
Summary of the method: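 Cell-free plates of MEM plus 10% FBS received 23 nL compound or DMSO vehicle; blue-channel (405/460 nm) intensity scored against triamterene as reference fluorophore.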

[15] = qHTS assay to test for compound auto fluorescence at 535 nm (green) in HepG2 cell free culture (AID 720686)
[16] = qHTS assay for small molecule disruptors of the mitochondrial membrane potential (AID 720635); note: potency is the fitted concentration of half-maximal effect
Summary of the method: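 Mitochondrial membrane potential tracked with Mito-MPS dye, red aggregates (ex 540/em 590 nm) against green monomers (ex 490/em 535 nm). Compound treatment 1 hr at 37C, dye 30 min in HepG2.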

[17] = qHTS assay to test for compound auto fluorescence at 590 nm (red) in HepG2 cells (AID 720674)
Summary of the method: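 Red autofluorescence (Ex/Em 540/590 nm, Rose Bengal sodium equivalents) was measured in HepG2 cells, 2,000 per well in MEM plus 10% FBS, plated overnight at 37 C. Readings were taken 1 hr after adding 23 nL compound or DMSO, at 37 C and 5% CO2.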

[18] = qHTS assay to test for compound auto fluorescence at 460 nm (blue) in HepG2 cells (AID 720687)
Summary of the method: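 Blue-channel autofluorescence (Ex/Em 405/460 nm, triamterene-equivalent) was measured after 1 hr compound exposure at 37 C, 5% CO2. Cells were HepG2, plated overnight at 37 C in MEM plus 10% FBS.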

[19] = target: Glucocorticoid receptor (Homo sapiens) (UniProt P04150); test: qHTS assay to identify small molecule agonists of the glucocorticoid receptor (GR) signaling pathway (AID 720691; active = well fitted activation curve with a large enough effect in the signal ratio in the repeat runs, not every such curve was filed as active; the % refers to the signal ratio)
Glucocorticoid receptor (Homo sapiens), sequence (P04150 whole entry, looked up): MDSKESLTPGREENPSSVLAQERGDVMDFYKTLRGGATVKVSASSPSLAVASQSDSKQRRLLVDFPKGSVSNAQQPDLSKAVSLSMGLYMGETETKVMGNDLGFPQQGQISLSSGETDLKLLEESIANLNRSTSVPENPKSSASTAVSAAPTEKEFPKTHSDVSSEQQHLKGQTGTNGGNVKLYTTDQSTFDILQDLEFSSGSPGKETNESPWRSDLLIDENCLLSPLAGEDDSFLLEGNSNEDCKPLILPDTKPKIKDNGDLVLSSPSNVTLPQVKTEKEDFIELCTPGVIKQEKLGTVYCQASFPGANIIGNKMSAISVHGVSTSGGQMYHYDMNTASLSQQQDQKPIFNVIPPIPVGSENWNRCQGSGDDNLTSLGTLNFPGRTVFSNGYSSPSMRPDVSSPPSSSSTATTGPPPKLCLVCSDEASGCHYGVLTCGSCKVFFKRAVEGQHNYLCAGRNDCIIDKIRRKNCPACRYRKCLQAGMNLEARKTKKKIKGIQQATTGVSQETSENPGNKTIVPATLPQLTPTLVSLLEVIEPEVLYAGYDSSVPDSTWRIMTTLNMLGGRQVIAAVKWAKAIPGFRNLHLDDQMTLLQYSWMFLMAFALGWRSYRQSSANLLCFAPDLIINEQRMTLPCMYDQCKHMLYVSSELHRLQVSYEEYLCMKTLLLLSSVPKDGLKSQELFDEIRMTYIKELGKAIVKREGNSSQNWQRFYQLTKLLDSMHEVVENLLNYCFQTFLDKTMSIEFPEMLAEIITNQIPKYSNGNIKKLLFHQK
Summary of the method: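 Cells: GR-bla HeLa, endogenous GR with stably integrated GRE-beta-lactamase reporter. Treatment 18 h, 37 C, compounds delivered in DMSO. Detection via LiveBLAzer B/G FRET substrate, 2 h RT, fluorescence intensity.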

[20] = target: Glucocorticoid receptor (Homo sapiens) (UniProt P04150); test: qHTS assay to identify small molecule antagonists of the glucocorticoid receptor (GR) signaling pathway (AID 720692; active = well fitted inhibition curve with a large enough effect in the signal ratio in the repeat runs, not every such curve was filed as active; the % refers to the signal ratio)
Summary of the method: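 Quantitative HTS in antagonist format: HeLa cells expressing endogenous GR and a stably integrated GRE-bla reporter, stimulated with 5 nM dexamethasone (final) alongside test compounds for 18 h.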
% is set by controls: 0 for no effect and ±100 for the full control effect.

O=C(O)C(=O)Cc1c[nH]c2ccccc12
inactive: Potency [1] | Potency [2] | Potency [3] | Potency [4] | Potency [5] | outcome [6] | outcome [7] | outcome [8] | outcome [9] | outcome [10] | outcome [11] | outcome [12] | outcome [13] | outcome [14] | outcome [15]

O=C(O)c1ccccc1Nc1cc(Cl)ccc1C(=O)O
inactive: Potency [1] | Potency [2] | Potency [3] | Potency [5] | Potency [16] | outcome [17] | outcome [6] | outcome [8] | outcome [9] | outcome [10] | outcome [11] | outcome [12] | outcome [13] | outcome [14] | outcome [15] | outcome [18] | Potency [19] | Potency [20]

O=C1CCN(c2ccccc2)N1
inactive: Potency [1] | Potency [2] | Potency [3] | Potency [5] | Potency [16] | outcome [17] | outcome [6] | outcome [7] | outcome [9] | outcome [10] | outcome [11] | outcome [12] | outcome [13] | outcome [14] | outcome [15] | outcome [18] | Potency [20]

CS(=O)(=O)c1ccc([C@@H](O)[C@@H](CF)NC(=O)C(Cl)Cl)cc1
inactive: Potency [1] | Potency [2] | Potency [3] | Potency [5] | Potency [16] | fluorescence, relative to Rose Bengal [17] -0.165% [at 18.6 µM] | fluorescence, % of fluorescein control [6] -0.0021% [at 18.6 µM] | fluorescence, % of triamterene [7] -0.0281% [at 18.6 µM] | fluorescence, % of fluorescein [9] 0.0111% [at 18.6 µM] | fluorescence, % of fluorescent control [10] 0.0627% [at 18.6 µM] | activity change [11] -0.0234% [at 18.6 µM] | fluorescence, % of fluorescent control [12] -0.0638% [at 18.6 µM] | fluorescence, % of Rose Bengal [13] 0.294% [at 18.6 µM] | fluorescence, % of fluorescent control [14] -0.0062% [at 18.6 µM] | fluorescence, % of fluorescein control [15] -0.0102% [at 18.6 µM] | fluorescence, % of fluorescent control [18] -0.0647% [at 18.6 µM] | Potency [19] | Potency [20]

CC(C)(C)c1cccc(O)c1
active: Potency [16] 48.6 µM
inactive: Potency [1] | Potency [2] | Potency [3] | Potency [5] | outcome [17] | outcome [6] | outcome [8] | outcome [9] | outcome [10] | outcome [11] | outcome [12] | outcome [13] | outcome [14] | outcome [15] | outcome [18] | Potency [19] | Potency [20]

COC(=O)N[C@H](C(=O)N[C@@H](Cc1ccccc1)[C@@H](O)CN(Cc1ccc(-c2ccccn2)cc1)NC(=O)[C@@H](NC(=O)OC)C(C)(C)C)C(C)(C)C
inactive: Potency [1] | Potency [2] | Potency [3] | Potency [4] | outcome [17] | outcome [6] | outcome [8] | outcome [9] | outcome [10] | outcome [11] | outcome [12] | outcome [13] | outcome [14] | outcome [15] | outcome [18] | Potency [20]

CCCCC1CCC(=O)O1 (centres undefined)
inactive: Potency [1] | Potency [2] | Potency [3] | Potency [5] | Potency [16] | outcome [17] | outcome [6] | outcome [7] | outcome [8] | outcome [9] | outcome [11] | outcome [12] | outcome [13] | outcome [14] | outcome [15] | outcome [18] | Potency [20]
